Records with an inconclusive call do not appear. Entries that show only a call come without a potency. Calls of active or inactive are those of the source. Unless noted, the call rests on the fitted dose curve; in most records, active means well fitted curve in the direction sought with a large enough effect; inconclusive means small, poorly fitted or top-dose-only effect, or another doubt; inactive means no such curve, though single readings can be large; an effect the other way counts as inactive or inconclusive.
Assays:
[1] = target: Mitogen-activated protein kinase 10 (Mus musculus) (UniProt Q61831); test: JNK3 AlphaScreen Assay (AID 530; active means well fitted curve in either direction with a large enough effect, not every such curve was filed as active;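 further: kinase came from lysate of stimulated human HepG2 cells; signal reports phosphorylation of biotinylated GST-cJun 1-79 at Ser73 with 10 µM ATP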)
Procedure, shortened: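 qHTS titrations with 15 min compound pre-incubation before adding ATP (10 uM final). Read-out: AlphaScreen of Ser73-phosphorylated biotin-GST-cJun using HepG2 lysate JNK3 activated by IL-1β and TNFα.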

[2] = Cellular Toxicity (caspase-3) Jurkat (AID 655); settings: Jurkat caspase-3 activation, luminescence; caspase-3 activation: at 92.2 µM (top of the series), DMSO = 0%, tamoxifen = 100%;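 further: cells exposed to compound for 16 h at 37 °C before reading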
Procedure, shortened: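 qHTS in human Jurkat T-cell leukemia line: 16 hr compound treatment at 37 °C, caspase-3/7 activity measured by Caspase-Glo luminescence. AC50 derived from Hill equation.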

[3] = Cellular Toxicity (caspase-3) N2a (AID 665);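 further: compound exposure lasted 16 h at 37 °C before readout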
Procedure, shortened: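 Caspase-3/7 activation, measured as increased luminescence from aminoluciferin release, is quantified in mouse N2a cells exposed to compounds for 16 h. Values are normalized to DMSO and 10 uM staurosporine, with AC50 derived by Hill modelling.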

[4] = Cellular Toxicity (caspase-3) Renal Proximal Tubule (AID 667);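 further: cells exposed to compound for 16 hours at 37 °C before detection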
Procedure, shortened: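 Caspase-Glo 3/7 read-out, rat primary kidney proximal tubule cells. Compound exposure 16 h, 37 °C; detection after 1 h at RT. Activity scaled to DMSO and 10 uM staurosporine.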

[5] = target: Cytochrome P450 3A4 (Homo sapiens) (UniProt P08684); test: qHTS Assay for Inhibitors and Substrates of Cytochrome P450 3A4 (AID 884); further: nearly all actives have a fitted effect of over 50% in size; further: potency means the concentration at half of the fitted maximal effect
Sequence of Cytochrome P450 3A4 (Homo sapiens) (P08684 whole entry, looked up): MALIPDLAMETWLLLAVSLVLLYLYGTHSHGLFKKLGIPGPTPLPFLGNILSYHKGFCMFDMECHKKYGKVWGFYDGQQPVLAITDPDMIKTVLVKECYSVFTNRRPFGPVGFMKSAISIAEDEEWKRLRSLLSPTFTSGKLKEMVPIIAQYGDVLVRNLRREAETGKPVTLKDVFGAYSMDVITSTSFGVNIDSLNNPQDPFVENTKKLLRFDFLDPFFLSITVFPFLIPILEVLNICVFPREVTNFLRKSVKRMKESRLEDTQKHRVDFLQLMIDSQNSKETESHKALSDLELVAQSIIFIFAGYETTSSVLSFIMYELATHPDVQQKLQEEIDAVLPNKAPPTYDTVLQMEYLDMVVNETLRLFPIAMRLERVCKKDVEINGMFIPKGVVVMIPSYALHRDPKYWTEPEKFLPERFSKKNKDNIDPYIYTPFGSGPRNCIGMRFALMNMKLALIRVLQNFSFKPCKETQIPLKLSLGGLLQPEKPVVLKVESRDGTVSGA
Procedure, shortened: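 Luminescent readout of luciferin produced by CYP3A4 (20 nM) dealkylation of Luciferin-PPXE, 25 uM (its KM). NADPH-driven reaction ran 60 min at RT after 10 min compound preincubation; data scaled to 57 uM ketoconazole as 100% inhibition.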

[6] = MultiTox-Fluor Cytotoxicity Assay - LYMP1-001 - Live Cells (AID 947)
[7] = Cell Viability - LYMP1-003 - Assay at 40 hr (AID 964); further: nearly all actives have a fitted effect of over 60% in size
Procedure, shortened: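 Luminescent ATP signal (CellTiter-Glo) served as the viability read-out after 40 hr compound treatment of human lymphoblastoid LYMP1-003 cells at 37 C. Decreases in ATP were fitted with the Hill equation to give AC50.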

[8] = Cell Viability - LYMP2-004 (AID 966);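 further: cells exposed to compound for 24 h; nearly all actives have a fitted effect of over 65% in size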
Procedure, shortened: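 qHTS cytotoxicity: human lymphoblastoid line, 24 hr compound treatment, 37 C, complete medium. Viability read as cellular ATP via luciferase luminescence; tetraoctylammonium bromide served as positive control.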

[9] = Cell Viability - LYMP2-017 (AID 972);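 further: cells exposed to compound for 24 hours at 37 °C; nearly all actives have a fitted effect of over 55% in size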; further: potency means the concentration at half of the fitted maximal effect
Procedure, shortened: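 Cytotoxicity is scored as a concentration-dependent drop in cellular ATP in a human lymphoblastoid line after 24 hr treatment at 37 C. Values are AC50s from Hill-equation modelling.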

[10] = Cell Viability - LYMP2-019 (AID 973);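 further: cells exposed to compound for 24 h at 37 °C; nearly all actives have a fitted effect of over 55% in size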; further: potency means the concentration at half of the fitted maximal effect
Procedure, shortened: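 Cytotoxicity is scored as a concentration-dependent drop in cellular ATP after cells (2500/well) receive compound for 24 hr at 37 C. Tetraoctylammonium bromide serves as positive control.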

[11] = Cell Viability - LYMP2-007 (AID 979);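 further: cells exposed to compound for 24 h before reading; nearly all actives have a fitted effect of over 60% in size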; further: potency means the concentration at half of the fitted maximal effect
Procedure, shortened: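 Cells are seeded at 2500 per well and rested 5 hr. Compounds are then added over a concentration series for 24 hr at 37 C. CellTiter-Glo is added for 30 min at room temperature before luminescence reading.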

[12] = Cell Viability - LYMP2-008 (AID 980);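 further: cells exposed to compound for 24 h at 37 °C; nearly all actives have a fitted effect of over 60% in size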
Procedure, shortened: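 Cells seeded at 2500/well and rested 5 hr at 37 C; compounds added over a concentration range and incubated 24 hr at 37 C; CellTiter-Glo added, 30 min at room temperature; luminescence read and AC50 fitted with Hill model.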

[13] = Cell Viability - LYMP2-012 (AID 982);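 further: cellular ATP by luciferase luminescence where a drop means cytotoxicity; cells exposed to compound for one day before reading; nearly all actives have a fitted effect of over 55% in size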
[14] = Cell Viability - LYMP2-014 (AID 983);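 further: cells exposed to compound for 24 h at 37 °C; nearly all actives have a fitted effect of over 50% in size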
Procedure, shortened: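 Cells are plated at 2500/well and left 5 hr at 37 C. Compounds are added across a concentration range and incubated 24 hr at 37 C in complete medium. CellTiter-Glo is added, and luminescence is read after 30 min at room temperature.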

[15] = Cell Viability - LYMP2-018 (AID 985);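 further: compound exposure lasted 24 hr at 37 °C; nearly all actives have a fitted effect of over 50% in size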
Procedure, shortened: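 Seed 2500 lymphoblastoid cells per well, incubate 5 hr at 37 C, add compound and incubate 24 hr at 37 C, add CellTiter-Glo, wait 30 min at room temperature, then read luminescence.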

[16] = Cell Viability - LYMP1-002 - Assay at 40 hr (AID 994); further: nearly all actives have a fitted effect of over 60% in size
Procedure, shortened: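 Cells are plated at 2500 per well and rested 5 hr at 37 C. Compounds are added and incubated 40 hr at 37 C. CellTiter-Glo reagent is added for 30 min at room temperature before luminescence is read.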

[17] = qHTS assay for small molecule antagonists of retinoid X receptor alpha signaling (AID 588546); settings: HEK293T RXRa-UAS-bla, beta-lactamase ratio, antagonist mode; measured here: W530 green channel, cytotoxicity proxy;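 further: cells stimulated with 9-cis-retinoic acid as agonist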
Procedure, shortened: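 Beta-lactamase reporter inhibition, read as CCF4 fluorescence ratio (ex 405, em 460/530 nm) after 2 h at RT. HEK293T UAS-bla cells, 2500/well, were stimulated with 9-cis-RA at 500 or 100 nM final alongside test compound for 18 h at 37 C.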

[18] = target: Voltage-gated inwardly rectifying potassium channel KCNH2 (Homo sapiens) (UniProt Q12809); test: qHTS Assay for Small Molecule Inhibitors of the Human hERG Channel Activity (AID 588834);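 further: top concentration of the series differs between compounds; lower thallium flux fluorescence means stronger hERG block; nearly all actives have a fitted effect of over 50% in size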
Sequence of Voltage-gated inwardly rectifying potassium channel KCNH2 (Homo sapiens) (Q12809 whole entry, looked up): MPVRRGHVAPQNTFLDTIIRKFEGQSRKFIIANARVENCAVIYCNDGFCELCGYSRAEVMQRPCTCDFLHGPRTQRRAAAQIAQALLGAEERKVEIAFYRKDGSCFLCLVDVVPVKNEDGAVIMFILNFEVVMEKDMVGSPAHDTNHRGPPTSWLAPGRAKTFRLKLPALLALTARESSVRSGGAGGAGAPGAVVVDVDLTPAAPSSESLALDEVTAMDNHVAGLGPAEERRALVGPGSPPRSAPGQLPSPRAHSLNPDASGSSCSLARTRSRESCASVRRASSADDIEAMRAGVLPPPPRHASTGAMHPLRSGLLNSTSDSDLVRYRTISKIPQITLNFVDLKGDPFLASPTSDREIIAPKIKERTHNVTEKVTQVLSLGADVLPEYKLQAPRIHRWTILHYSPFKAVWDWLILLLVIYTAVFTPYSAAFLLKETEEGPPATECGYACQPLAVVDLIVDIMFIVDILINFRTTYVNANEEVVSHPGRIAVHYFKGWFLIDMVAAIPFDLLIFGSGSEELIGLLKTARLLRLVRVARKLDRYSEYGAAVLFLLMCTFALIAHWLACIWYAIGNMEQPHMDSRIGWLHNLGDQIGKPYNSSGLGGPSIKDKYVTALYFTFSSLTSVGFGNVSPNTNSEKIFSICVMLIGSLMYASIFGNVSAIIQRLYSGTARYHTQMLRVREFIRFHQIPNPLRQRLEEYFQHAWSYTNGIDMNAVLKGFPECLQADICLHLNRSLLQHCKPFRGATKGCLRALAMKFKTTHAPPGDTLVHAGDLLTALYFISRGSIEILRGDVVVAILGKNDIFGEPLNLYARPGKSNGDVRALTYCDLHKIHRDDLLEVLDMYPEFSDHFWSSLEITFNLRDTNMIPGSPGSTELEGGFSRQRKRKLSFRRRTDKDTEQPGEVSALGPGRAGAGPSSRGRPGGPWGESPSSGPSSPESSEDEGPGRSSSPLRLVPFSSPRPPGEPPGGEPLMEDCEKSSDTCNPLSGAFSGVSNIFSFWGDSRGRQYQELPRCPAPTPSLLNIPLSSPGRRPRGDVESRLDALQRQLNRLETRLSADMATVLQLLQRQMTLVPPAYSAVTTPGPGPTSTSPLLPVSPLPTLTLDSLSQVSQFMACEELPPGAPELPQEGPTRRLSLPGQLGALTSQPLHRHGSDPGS
Procedure, shortened: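 Homogeneous FluxOR thallium flux assay using hERG-expressing U2OS cells (BacMam). Compound treatment about 10 minutes preceded stimulation; reduced fluorescence taken as channel block.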

[19] = target: Tumor necrosis factor (Homo sapiens) (UniProt P01375); test: qHTS assay to identify small molecules that stimulate Tumor Necrosis Factor-alpha (TNF-alpha) secretion (AID 651757; active means well fitted curve in the direction sought with a large enough effect in the signal ratio; the % refers to the signal ratio)
Sequence of Tumor necrosis factor (Homo sapiens) (P01375 whole entry, looked up): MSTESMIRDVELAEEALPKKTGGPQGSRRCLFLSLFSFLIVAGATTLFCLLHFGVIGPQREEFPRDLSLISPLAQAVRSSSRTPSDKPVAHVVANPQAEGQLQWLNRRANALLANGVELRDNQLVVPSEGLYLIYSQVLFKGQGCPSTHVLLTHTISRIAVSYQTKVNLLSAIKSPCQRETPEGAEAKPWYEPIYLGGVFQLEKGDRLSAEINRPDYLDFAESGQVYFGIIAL
Procedure, shortened: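 Human monocytic THP-1 cells are plated, treated with compound and held at 37 C for 17 hrs. Labeled anti-TNF-alpha antibody mixture is then added; after 3 hr at room temperature, TR-FRET signal reports secreted TNF-alpha.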

[20] = qHTS assay for cell viability of the p53RE-bla HCT-116 cell line (AID 743292); further: nearly all actives have a fitted effect of over 55% in size
Procedure, shortened: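 Viability of compound-treated p53RE-bla HCT-116 cells is taken from ATP-dependent luciferase luminescence. Treatment lasts 16 h at 37 C after a 5 h settling period; detection follows 30 min at room temperature.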

| Structure (SMILES) | Potency [1] | caspase-3 activation [2] | outcome [3] | outcome [4] | Potency [5] | outcome [6] | Potency [7] | Potency [8] | Potency [9] | Potency [10] | Potency [11] | Potency [12] | Potency [13] | Potency [14] | Potency [15] | Potency [16] | max response [17] | Potency [18] | outcome [19] | Potency [20] |
| --- | --- | --- | --- | --- | --- | --- | --- | --- | --- | --- | --- | --- | --- | --- | --- | --- | --- | --- | --- | --- |
| CCCCCCCCCCCOC(=O)c1ccccc1C(=O)OCCCCCCCCCCC | inactive | 2.1% (inactive) | inactive | inactive | inactive | inactive | inactive | inactive | inactive | inactive | inactive | inactive | inactive | inactive | inactive | inactive | 5.25% | inactive | inactive | inactive |
| Nc1ccc(Cc2ccc(N)c(Cl)c2)cc1Cl | inactive | 25.3% (inactive) | inactive | inactive | 5.01 µM (active) | inactive | inactive | inactive | inactive | inactive | inactive | inactive | inactive | inactive | inactive | inactive | -5.52% |  | inactive |  |
| O=[N+]([O-])/C=C/c1ccccc1 | inactive |  |  | inactive | inactive |  | inactive |  | 50.1 µM (active) | 39.8 µM (active) | 31.6 µM (active) |  |  |  |  | inactive | -11.2% | inactive | inactive | inactive |
| CC(C)[N+](=O)[O-] | inactive | 1.63% (inactive) | inactive | inactive | inactive | inactive | inactive | inactive | inactive | inactive | inactive | inactive | inactive | inactive | inactive | inactive | 10.7% | inactive | inactive | inactive |
| O=[N+]([O-])c1c(Cl)c(Cl)c(Cl)c(Cl)c1Cl | inactive | 0.645% (inactive) | inactive | inactive | inactive | inactive | inactive | inactive | inactive | inactive | inactive | inactive | inactive | inactive | inactive | inactive | -1.28% | inactive | inactive | inactive |
| CN(C)c1ccc(N(C)C)cc1 | inactive | 1.91% (inactive) | inactive | inactive | inactive | inactive | inactive |  |  |  |  |  |  |  |  | inactive | -9.82% | inactive |  | inactive |
| O=C(O)C(Br)CBr (stereo not given) | inactive | 1.63% (inactive) | inactive | inactive | inactive | inactive | inactive |  | inactive | inactive |  | inactive | inactive | inactive | inactive | inactive |  | inactive | inactive | inactive |
| Cc1cc(N=Nc2ccccc2C)ccc1N |  | 2.76% (inactive) | inactive | inactive | 5.01 µM (active) | inactive |  | inactive | inactive | inactive | inactive | inactive | inactive | inactive | inactive | inactive | -7.48% | inactive |  | inactive |
